Drawing on PubChem BioAssay (EPA / NIEHS), this text covers outcome and AC50 for 15 molecules.

Assay [1] can be described thus: CCTE_Harrill_HTTr_Apoptosis_MCF7: CCTE's 6-hour Apoptosis Assessment for the High-Throughput Transcriptomics (HTTr) Platform, in MCF-7 cells cultured in DMEM + 10% fetal bovine serum, Harrill Lab (AID 2284011). An outline of the steps:
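Cells are dosed with test chemicals at eight concentrations and imaged 6 hours later for caspase-3/7 activity using a green fluorogenic detection reagent. Activity is fitted in both directions against DMSO controls.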

A short description of assay [2]: CCTE_Harrill_HTTr_CellCount_MCF7: CCTE's Cell Proliferation Assessment for the High-Throughput Transcriptomics (HTTr) Platform, Harrill Lab (AID 2284012; active = hit-call score of the fitted dose curve at least 0.9, where 1 is the maximum;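 also: count of Hoechst-stained nuclei per well by high-content imaging in MCF-7 cells; cells exposed to compound for six hours; intended direction is loss of nuclei count meaning fewer cells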). A digest of the protocol: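 Nuclei counting (Hoechst, high content imaging) in MCF-7 after a 6 h treatment at eight concentrations. Activity fitted bidirectionally, DMSO as negative control.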
A short description of assay [3]: CCTE_Deisenroth_AIME_384WELL_CTox_Active: Cytotoxicity Assessment (CTOX) in CCTE's 384-well Estrogen Receptor Transactivation Assay with AIME metabolic competence (metabolism positive), Deisenroth Lab (AID 2284037; active = hit-call score of the fitted dose curve at least 0.9, where 1 is the maximum;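 also: chemicals first conditioned 2 h by alginate-bound induced rat liver S9 before cells; activity means signal loss indicating cell death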). A digest of the protocol: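 VM7Luc4E2 breast cells received medium pre-incubated 2 h with chemical over alginate microspheres holding induced male Sprague Dawley rat liver S9; viability read 24 h later by protease-substrate fluorescence. Loss of signal, bidirectional fit, 0.002–200 uM.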

Assay [4] is described as follows: CCTE_Deisenroth_AIME_384WELL_CTox_Inactive: Cytotoxicity Assessment (CTOX) in CCTE's 384-well Estrogen Receptor Transactivation Assay without AIME metabolic competence (metabolism negative), Deisenroth Lab (AID 2284039; active = hit-call score of the fitted dose curve at least 0.9, where 1 is the maximum;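 also: cell viability via live-cell protease substrate cleaved to fluorescent probe; cells exposed 24 h to medium preincubated 2 h with alginate-water beads without S9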). A digest of the protocol:
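Fluorescence from a live-cell protease substrate, read after 24 h in VM7Luc4E2 cells, indicated viability. Test medium came from a 2 h AIME step without hepatic S9 (alginate-water microspheres); concentrations spanned 0.002 - 200 uM, single technical replicate per run.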

Assay [5] can be described thus: CCTE_Shafer_MEA_dev_per_burst_spike_percent: CCTE's Neural Network Formation Assay for Percent of Spikes in a Burst, Shafer Lab (AID 2284032).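 As to AC50: fitted as a decrease in burst spike percentage below DMSO baseline.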 An outline of the steps: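 Rat primary cortical neurons on 16-electrode MEA wells, dosed from plating day 0 for 12 days with renewal on DIV 5 and 9; spikes-in-bursts percentage averaged over bursting electrodes, collapsed as AUC across days 5, 7, 9, 12; loss direction versus DMSO.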

A short description of assay [6]: CCTE_Shafer_MEA_dev_active_electrodes_number: CCTE's Neural Network Formation Assay for Number of Active Electrodes, Shafer Lab (AID 2284040; active = hit-call score of the fitted dose curve at least 0.9, where 1 is the maximum;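 as to AC50: potency for loss of active electrodes versus DMSO so lower counts are hits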). A digest of the protocol:
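Rat cortical primary cultures, 1.5 x 10^5 cells/well, PEI-coated MEA, laminin drop. Continuous exposure DIV 0–12; full media/compound change DIV 5, 9. Readout: electrodes with mean firing ≥5 spikes/min; AUC across days; loss vs DMSO.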

The nature of assay [7]: CCTE_Shafer_MEA_dev_burst_rate: CCTE's Neural Network Formation Assay for Burst Rate, Shafer Lab (AID 2284042). An outline of the steps:
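Developmental network assay measuring how 12-day exposure of rat cortical neuron cultures alters bursting on extracellular MEA recordings. Values are AUC of well-mean burst rate across four recording days, relative to DMSO vehicle.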

Assay [8] can be described thus: CCTE_Shafer_MEA_dev_bursting_electrodes_number: CCTE's Neural Network Formation Assay for Number of Bursting Electrodes, Shafer Lab (AID 2284043; active = hit-call score of the fitted dose curve at least 0.9, where 1 is the maximum;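 as to AC50: potency is for loss of bursting electrodes relative to DMSO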). An outline of the steps:
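Primary rat cortical neurons were cultured on PEI-coated 48-well MEA plates (16 electrodes/well) and exposed from plating through day 12, with compound renewed at feeds on DIV 5 and 9. Electrodes bursting ≥1 per 2 min were counted on DIV 5, 7, 9, 12; trapezoidal AUC taken.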

A short description of assay [9]: CCTE_Shafer_MEA_acute_burst_number: CCTE's Neural Acute Assay for Single-Electrode Bursts, Shafer Lab (AID 2284013). An outline of the steps:
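Rat cortical cultures, DIV 13/15; 40 min baseline, then 40 min with compound 0.03-40 uM, 37 C. Spikes: 300-5000 Hz band-pass, threshold 8x rms noise. Readout = % change in single-electrode bursts vs baseline, loss-of-signal fit.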

Assay [10] in a line: CCTE_Shafer_MEA_acute_burst_duration_mean: CCTE's Neural Acute Assay for Mean Burst Duration, Shafer Lab (AID 2284014).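 Also: hits are decreases in mean burst duration relative to DMSO controls.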 An outline of the steps:
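Primary rat cortical neurons on 16-electrode MEA wells, treated on DIV 13 or 15 with compound (0.03-40 uM; ≥3 wells each). 40-min baseline and 40-min exposure recordings at 37 C; percent change in mean burst duration per well versus DMSO.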

A short description of assay [11]: CCTE_Shafer_MEA_acute_per_burst_spike_number_mean: CCTE's Neural Acute Assay for Average Number of Spikes Per Burst, Shafer Lab (AID 2284015).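 Also: hits are decreases in mean spikes per burst versus baseline.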 An outline of the steps:
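We recorded spontaneous network firing of rat cortical neurons for 40 min before and 40 min during exposure to compound at 0.03-40 uM, at 37 C. Spikes were detected adaptively at 8x rms noise, and the change in average spikes per burst was fitted against DMSO.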

Assay [12] can be described thus: CCTE_Shafer_MEA_acute_interburst_interval_mean: CCTE's Neural Acute Assay for Mean Interburst Interval, Shafer Lab (AID 2284016).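 Also: percent change of mean interburst interval versus each well's own pre-dose baseline; curves fitted for decrease in interburst interval relative to DMSO.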 An outline of the steps: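 MEA recording of spontaneous network bursting in primary rat cortical cultures; mean interburst interval was compared before and after a 40-min compound exposure (0.03-40 uM) and expressed as percent change, relative to DMSO.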

A short description of assay [13]: CCTE_Shafer_MEA_acute_burst_percentage_std: CCTE's Neural Acute Assay for Standard Deviation of Burst Percentage, Shafer Lab (AID 2284018).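 Also: fitted in the negative direction so actives lower burst percentage SD.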 An outline of the steps: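 Primary rat cortical neurons on 16-electrode MEA wells were recorded 40 min at baseline (DIV 13 or 15), then 40 min after compound (0.03-40 uM), at 37 C. Well value is SD across electrodes of spikes-in-bursts/total spikes; endpoint is percent change, DMSO-referenced.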

Assay [14] can be described thus: CCTE_Shafer_MEA_acute_per_network_burst_spike_number_mean: CCTE's Neural Acute Assay for Average Number of Spikes in a Network Burst, Shafer Lab (AID 2284019).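 As to AC50: curve fitted for loss of signal so actives reduce spikes per network burst.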 A digest of the protocol:
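Primary rat cortical neurons on 16-electrode MEA wells, DIV 13 or 15, 37 C; 40-min baseline then 40-min recording with compound (0.03-40 uM). Spikes per network burst (total spikes/number of bursts) expressed as percent change from baseline, DMSO reference.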

A short description of assay [15]: CCTE_Shafer_MEA_acute_per_network_burst_electrodes_number_mean: CCTE's Neural Acute Assay for Mean Number of Electrodes in a Network Burst, Shafer Lab (AID 2284021).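 Also: curves fitted for decreases only so hits reduce electrodes per burst.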 An outline of the steps:
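Cultures of rat cortex neurons were exposed on DIV 13 or 15 to compounds at 0.03-40 uM in at least three wells each. Activity over 40 min before and 40 min after exposure at 37 C gave the percent change in electrodes per network burst.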

A short description of assay [16]: CCTE_Shafer_MEA_acute_cross_correlation_HWHM: CCTE's Neural Acute Assay for Cross Correlation at Half Width at Half Maximum, Shafer Lab (AID 2284026).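 Also: percent change per well from pre-dose baseline in spike cross-correlogram half width; hits are a decrease in cross-correlogram half width relative to DMSO.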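 As to outcome: spontaneous network firing of rat primary cortical neurons on multiwell microelectrode arrays.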 A digest of the protocol:
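Primary cortex (rat), MEA, DIV 13/15; compound 0.03-40 uM; 40 min pre + 40 min post at 37 C; spike threshold 8x rms; wells need ≥10 active electrodes; endpoint = % change in cross-correlogram HWHM vs baseline, DMSO negative control.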

Assay [17] is described as follows: CCTE_Shafer_MEA_acute_synchrony_index: CCTE's Neural Acute Assay for Synchrony, Shafer Lab (AID 2284027).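 Also: network synchrony index of spontaneous spiking in primary rat cortical neurons on MEAs; fitted for loss of signal so actives lower synchrony relative to DMSO.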 An outline of the steps: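 Spontaneous firing of mature rat cortical networks is captured extracellularly on microelectrode arrays at 37 C, with wells needing ≥10 active electrodes. Each compound (0.03-40 uM) is judged by the change in synchrony index from baseline over 40 min.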

Assay [18] deals with Estrogen receptor (Homo sapiens) (UniProt P03372). Description: CCTE_Deisenroth_AIME_384WELL_LUC_Active: CCTE's 384-well Estrogen Receptor Transactivation Assay with AIME metabolic competence (ERTA luciferase; metabolism positive), Deisenroth Lab (AID 2284030; active = hit-call score of the fitted dose curve at least 0.9, where 1 is the maximum). An outline of the steps:
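In this metabolism-positive format, a 2-hour exposure to alginate-immobilized rat S9 precedes a 24 hour luciferase transactivation readout in VM7Luc4E2 cells. Dosing spans 10 concentrations from 0.002 to 200 uM.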

The target is the same in assay [19]. Put plainly: CCTE_Deisenroth_AIME_384WELL_LUC_Inactive: CCTE's 384-well Estrogen Receptor Transactivation Assay without AIME metabolic competence (ERTA luciferase; metabolism negative), Deisenroth Lab (AID 2284038; active = hit-call score of the fitted dose curve at least 0.9, where 1 is the maximum;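 also: hits raise estrogen receptor luciferase signal so potencies reflect agonists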). An outline of the steps:
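Chemicals (10-point series, 0.002 - 200 uM) were incubated 2 hours with alginate-water microsphere lids lacking S9, then the conditioned medium was transferred to VM7Luc4E2 breast cells for 24 hour. Luciferase induction was read by bioluminescence, fitted upward relative to 17beta-estradiol.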

Assay [20] shares this target. Put plainly: CCTE_Deisenroth_AIME_384WELL_LUC_Shift: CCTE's 384-well Estrogen Receptor Transactivation Assay with AIME metabolic competence data shift (ERTA luciferase; difference in metabolism positive and negative), Deisenroth Lab (AID 2284041).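 Also: shift is response with S9 minus without S9 so positive means metabolism raised ER signal.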 An outline of the steps:
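Here, parent compounds undergo 2 h phase I metabolism by PB/BNF-induced rat S9 before 24 h transactivation in VM7Luc4E2 cells; the curve models S9-positive minus S9-negative response over a 10-point series.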

For orientation: AC50 means the midpoint of the concentration-response curve, whichever way the signal moves.

SMILES strings stand for the structures. Results filed as inconclusive are left out. Activity calls are given as the source filed them. The calls were made as follows, unless noted: active = hit-call score of the fitted dose curve at least 0.9, where 1 is the maximum; inactive = score below 0.9.

Chain of Estrogen receptor (Homo sapiens) (P03372 whole entry, looked up): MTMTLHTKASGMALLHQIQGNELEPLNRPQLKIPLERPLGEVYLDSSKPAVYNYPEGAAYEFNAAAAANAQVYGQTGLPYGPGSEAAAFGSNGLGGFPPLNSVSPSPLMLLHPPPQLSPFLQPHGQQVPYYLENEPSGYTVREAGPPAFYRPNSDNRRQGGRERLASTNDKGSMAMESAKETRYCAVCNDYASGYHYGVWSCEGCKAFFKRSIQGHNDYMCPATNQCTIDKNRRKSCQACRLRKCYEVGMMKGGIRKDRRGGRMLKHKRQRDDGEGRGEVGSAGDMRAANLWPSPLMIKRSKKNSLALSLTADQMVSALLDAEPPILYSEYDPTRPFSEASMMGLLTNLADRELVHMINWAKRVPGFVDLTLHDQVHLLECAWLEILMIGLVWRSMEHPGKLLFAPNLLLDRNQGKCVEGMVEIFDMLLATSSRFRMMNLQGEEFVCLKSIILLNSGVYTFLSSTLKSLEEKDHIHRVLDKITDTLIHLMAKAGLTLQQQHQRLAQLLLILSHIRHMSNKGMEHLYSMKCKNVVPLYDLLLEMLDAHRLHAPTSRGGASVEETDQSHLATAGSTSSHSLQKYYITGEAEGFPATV

Consider `Cc1cc(Cl)ccc1OCCCC(=O)O`, for which the result in [1], in assay [2], in assay [3] and in [4] was inactive.

`FC(F)OCC(F)(F)C(F)(F)F`: the result in assay [5], in [6], in [7] and in [8] was inactive.

Turning to `CNC(=O)CSP(=O)(OC)OC`, the result in assay [2], in assay [5], in [6], in [7] and in [8] was inactive.

Consider `Clc1cccc(Cl)c1`, for which the result in assay [1], in assay [2] and in assay [4] was inactive.

In the case of `O=C(CBr)c1ccc(O)cc1`, the result in assay [3] was inactive.

Take `O=S(=O)(F)C(F)(F)C(F)(F)C(F)(F)C(F)(F)F`: the molecule was classed as inactive in assay [5], in [6], in assay [7] and in [8].

Turning to `Cc1cc(C(F)(C(F)(F)F)C(F)(F)F)ccc1NC(=O)c1cccc(I)c1C(=O)NC(C)(C)CS(C)(=O)=O`, the result in assay [1], in assay [10], in assay [12], in [13], in [15] and in [7] was inactive. Moreover, the AC50 in [9] was 1.39 µM (active); in assay [11] it was 20.7 µM (active); in [14], 5.87 µM (active); in [16], 4.61 µM (active); in assay [17], 5.74 µM (active); in assay [5], 5.5 µM (active). For the same molecule, the AC50 in [6] and in assay [8] was 11.3 µM (active) throughout.

As for `CN(C)C(=S)S`, the result in assay [1], in assay [9], in assay [10], in [11], in [12] and in assay [13] was inactive. For the same molecule, the result in assay [14], in assay [15], in [16], in assay [17] and in [4] was inactive.

As for `CCN(CCO)CCO`, the molecule was called inactive in [18], in assay [3], in [19], in assay [4] and in assay [20].

Turning to `N#CCC#N`, the result in assay [1], in [2], in assay [18], in [3], in [19] and in assay [4] was inactive. Also, the result in [20] was inactive.

As to `C=CC(F)(C(F)(F)F)C(F)(F)C(F)(F)F` (centres undefined), the outcome in assay [5], in assay [7] and in assay [8] was inactive.

`Cc1cc(Cl)ccc1OC(C)C(=O)O` (centres undefined): the molecule was called inactive in [18], in [3], in [19] and in assay [20].

Take `OCCCCO`: the result in assay [1], in [9], in assay [10], in assay [11], in [12] and in [13] was inactive. For the same molecule, the call in assay [14], in assay [15], in assay [16] and in [17] was inactive.

In the case of `CC(C)[C@@H](Nc1ccc(C(F)(F)F)cc1Cl)C(=O)OC(C#N)c1cccc(Oc2ccccc2)c1` (some centres undefined), the result in [1], in [9], in assay [16], in assay [5] and in [7] was inactive. Moreover, the AC50 in assay [10] was 841 nM (active); in assay [11], 0.84 µM (active); in assay [12] it was 2.12 µM (active); in assay [13], 1.28 µM (active); in [14], 0.415 µM (active); in [15] it was 310 nM (active). The AC50 in assay [17] was 0.403 µM (active); in assay [6] it was 14.5 µM (active); in assay [8], 14.5 µM (active).

Turning to `O=S1(=O)OC(c2cc(Br)c(O)c(Br)c2)(c2cc(Br)c(O)c(Br)c2)c2ccccc21`, the outcome in [1], in assay [2], in [4] and in assay [20] was inactive. Moreover, the AC50 in assay [3] is 160 µM (active).
